Compound activity: PubChem BioAssay, National Center for Advancing Translational Sciences (NCATS)
NPSR antag: antagonists of human neuropeptide S receptor cAMP signaling | Potency, µM (titrated, usually from 38.3 µM), for the others: top-dose activity change, negative = inhibition, actives largely listed as inhibitors | Q6W5P4 | CHO-NPSR cells, cAMP TR-FRET, antagonist mode | 220,000 tested, 1% active | AID 1461; note: nearly all actives have a fitted effect of over 50% in size
Target sequence (Q6W5P4 whole entry, looked up): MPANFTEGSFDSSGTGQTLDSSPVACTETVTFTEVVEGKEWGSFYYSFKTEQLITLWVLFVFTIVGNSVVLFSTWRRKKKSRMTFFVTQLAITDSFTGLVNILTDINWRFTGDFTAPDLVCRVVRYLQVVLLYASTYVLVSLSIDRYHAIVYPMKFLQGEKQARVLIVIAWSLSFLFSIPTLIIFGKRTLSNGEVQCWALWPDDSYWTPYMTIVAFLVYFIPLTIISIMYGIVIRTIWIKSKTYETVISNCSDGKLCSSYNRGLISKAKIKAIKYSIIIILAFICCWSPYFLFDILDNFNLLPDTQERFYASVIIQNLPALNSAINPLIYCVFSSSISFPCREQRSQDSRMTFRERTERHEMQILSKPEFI
Tau fluor cs: counter-screen for tau fibril formation inhibitors; tau K18 P301L Alexa594 fluorescence, heparin fibrillization; Potency, µM (series often up to 57.7 µM), without a hit: at the top dose activity change, negative = decrease; 280,000 tested, 0.93% active; AID 1463; note: nearly all actives have a fitted effect of over 55% in size
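Human tau K18 P301L (15 uM unlabeled, 0.24 uM Alexa 594-labeled) in 100 mM sodium acetate pH 7 with 20 uM heparin, 6 hr at 37 C. ThT 30 uM added, 1 hr ambient; Alexa 594 FP and total fluorescence read at 555/632 nm.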
ALDH1A1 block: inhibitors of human aldehyde dehydrogenase 1A1; P00352; Purified ALDH1A1, NADH fluorescence, propionaldehyde substrate; Potency, µM (series often up to 75.3 µM), inactives show at the highest dose activity, negative = inhibition, actives largely listed as inhibitors; 220,000 tested, 7.3% active; AID 1030; active = well fitted inhibition curve with a large enough effect, not every such curve was filed as active; inconclusive = small, poorly fitted or top-dose-only effect, or another doubt; inactive = no such curve, though single readings can be large or run the other way;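 note: plate controls were no enzyme wells and a reference inhibitor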
Tau fibril FP: tau fibrillization inhibition (FP). 280,000 tested, 0.39% active. Potency, µM (titrated, usually from 57.7 µM), without a hit: top-dose activity, negative = inhibition, usual class: inhibitors. K18 P301L tau heparin fibrillization, Alexa594 FP, 6 h. AID 1468. P10636; note: nearly all actives have a fitted effect of over 55% in size
Target sequence (P10636 561-689 P618L limits assumed): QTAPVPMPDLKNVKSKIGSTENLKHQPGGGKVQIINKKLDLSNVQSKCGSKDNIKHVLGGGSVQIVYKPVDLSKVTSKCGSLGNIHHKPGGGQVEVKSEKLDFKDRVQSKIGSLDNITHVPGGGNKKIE
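Human tau K18 […] P301L fragment, 15 uM unlabeled plus 0.24 uM Alexa 594-labeled tau (final), with compound and 20 uM heparin in 100 mM sodium acetate pH 7; 6 hr at 37 C, then Alexa 594 FP read.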
Tau fibril ThT: blocks human tau fibril formation measured by thioflavin T; P10636; recombinant tau K18 P301L (four-repeat tau fragment), heparin-induced fibrillization, ThT fluorescence; Potency, µM (highest dose often 57.4 µM), for the others: top-dose activity, negative = inhibition, usual class: inhibitors; 270,000 tested, 2.1% active; note: nearly all actives have a fitted effect of over 55% in size
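In this qHTS, human K18 P301L tau is incubated with compound and heparin for 6 hr at 37 C, and Thioflavin T fluorescence then reports fibril load.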
HPGD inh: HPGD (human) dehydrogenase inhibition; Potency, µM, inactives show top-dose activity change, negative = inhibition, actives largely listed as inhibitors; P15428; purified HPGD, NADH fluorescence kinetic, PGE2 substrate; AID 894; 150,000 tested, 4.3% active; active = well fitted inhibition curve with a large enough effect, not every such curve was filed as active; inconclusive = small, poorly fitted or top-dose-only effect, or another doubt; inactive = no such curve, though single readings can be large or run the other way
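NADH formation kinetics: reaction with 30 uM PGE2 and 1 mM NAD+ (final), 20 nM enzyme, Tris-HCl pH 8 with Tween 20, after 15 min compound preincubation at room temperature. Fluorescence change, last versus first of five reads.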
Active calls of the source: *; [ ] = dose if it differs, or a comment. Hits are enriched below; roughly 9.5% of the tested compounds scored in any of these assays. Unless noted, calls come from the whole dose curve; as a rule, active = well fitted curve in the direction sought with a large enough effect; inconclusive = small, poorly fitted or top-dose-only effect, or another doubt; inactive = no such curve, though single readings can be large; an effect the other way counts as inactive or inconclusive. Unless noted, % is set by controls: 0 for no effect and ±100 for the full control effect; potency is the fitted concentration of half-maximal effect.

`CC(C)(C)C1CC=C2C(C#N)=C(N)C(C#N)(C#N)C(c3cccs3)C2C1` (stereo not drawn) gave NPSR antag -19%[46.1 µM], Tau fluor cs -25%, ALDH1A1 block inconclusive, Tau fibril FP inconclusive, Tau fibril ThT inconclusive and HPGD inh -19%.
`O=C1/C(=C/c2cccnc2)SC(=S)N1Cc1ccco1` gave ALDH1A1 block 2.2µM* and HPGD inh -14%.
Screening CNC(=S)N=Nc1c(O)[nH]c2ccc(C(C)C)cc12 returned NPSR antag -10%[46.1 µM], Tau fluor cs inconclusive, ALDH1A1 block inconclusive, Tau fibril FP -3% and Tau fibril ThT 16µM*.
For NC(=O)c1cc[n+](CC(=O)c2ccc(NC(=O)c3ccccc3)cc2)cc1 the results were NPSR antag 6%, Tau fluor cs -8%, ALDH1A1 block 4.5µM*, Tau fibril FP -18% and Tau fibril ThT inconclusive.
COCC(=O)N1CCC2(CC1)CCN(C(=O)NC(C)C)CC2 was read as ALDH1A1 block inconclusive and HPGD inh -5%.
CC1(C)CCC2=C(O1)c1ccccc1C(=O)C2=O was read as NPSR antag inconclusive, Tau fluor cs -24%, ALDH1A1 block inconclusive, Tau fibril FP inconclusive, Tau fibril ThT 13µM* and HPGD inh -15%.
`COc1cc(-c2oc3ccc(C)cc3c(=O)c2O)cc(OC)c1OC` gave Tau fluor cs -28%, Tau fibril FP -7% and Tau fibril ThT inconclusive.
`COc1ccc(S(=O)(=O)Nc2cc(C(=O)NCCCN3CCOCC3)ccc2N2CCOCC2)cc1` gave NPSR antag 1%, Tau fluor cs -3%, ALDH1A1 block inconclusive, Tau fibril FP 6% and Tau fibril ThT -4%.
For CCOc1ccc(Br)cc1S(=O)(=O)Nc1ccccc1N1CCOCC1 the results were NPSR antag inconclusive, Tau fluor cs inconclusive, ALDH1A1 block inconclusive, Tau fibril FP -2%, Tau fibril ThT -10% and HPGD inh -11%.
Screening N=C1CCC[C@@H]1C(=S)SCCC(N)=O returned ALDH1A1 block 11%[13.5 µM] and HPGD inh -10%.
For COc1ccc2cc(C(c3nnnn3Cc3ccccc3)N3CCCCCC3)c(=O)[nH]c2c1 (stereo not drawn) the results were NPSR antag inconclusive, Tau fluor cs -14%, ALDH1A1 block 14µM*, Tau fibril FP -8%, Tau fibril ThT inconclusive and HPGD inh -8%.
`Cc1ccc(C)c(N2CCN(C(=O)CCc3nnc4n(C)c(=O)c5ccccc5n34)CC2)c1` gave Tau fluor cs -16%, Tau fibril FP 0% and Tau fibril ThT -15%.
N/C(=N\OC(=O)CCC1CCCC1)c1cccnc1 was read as NPSR antag 22%, Tau fluor cs -1%, ALDH1A1 block inconclusive, Tau fibril FP 4%, Tau fibril ThT 1% and HPGD inh -16%.
For NS(=O)(=O)c1ccc(CNC(=O)c2cc(-c3ccccn3)nc3ccc(Cl)cc23)cc1 the results were NPSR antag 13µM*, Tau fluor cs -8%, ALDH1A1 block 2%, Tau fibril FP -2% and Tau fibril ThT -1%.
`O=C(CSc1nc(-c2ccco2)nc2cc(=O)[nH]n12)Nc1ccccc1F` gave Tau fluor cs -12%, Tau fibril FP inconclusive and Tau fibril ThT inconclusive.
For O=C(Nc1cccc([N+](=O)[O-])c1)Nc1cccc([N+](=O)[O-])c1 the results were NPSR antag -6%, Tau fluor cs inconclusive, ALDH1A1 block 1%, Tau fibril FP -14% and Tau fibril ThT inconclusive.
For COC(=O)Cn1c(C(=O)N(C)C)cc2c1C[C@H]1CN(C(=O)c3ccccc3)[C@@](Cc3ccc(OC)cc3)(C(=O)OC)[C@@H]21 the results were Tau fluor cs -1%, ALDH1A1 block 3%, Tau fibril FP 10%, Tau fibril ThT -1% and HPGD inh -10%.
For O=C(NC(=S)NN1CCCCC1c1cccnc1)c1ccc(Cl)cc1Cl (stereo not drawn) the results were NPSR antag 33%, Tau fluor cs -11%, ALDH1A1 block -3%, Tau fibril FP -6% and Tau fibril ThT -13%.
For Cc1ccc(C(=O)ONc2ccc(N=O)cc2)cc1 the results were NPSR antag -19%[46.1 µM], Tau fluor cs -12%, ALDH1A1 block inconclusive, Tau fibril FP -3%, Tau fibril ThT -27% and HPGD inh -6%.
Cc1ccc(S(=O)(=O)N2CCCCC2)cc1NC(=O)COC(=O)C1=COCCO1 was read as NPSR antag -7%, Tau fluor cs -10%, ALDH1A1 block 4%, Tau fibril FP -3% and Tau fibril ThT -5%.
`COc1ccc(NC(=O)C2=C(C)NC(=S)NC2c2ccc(O)c(OC)c2)cc1` (stereo not drawn) gave NPSR antag -9%, Tau fluor cs -10%, ALDH1A1 block inconclusive, Tau fibril FP 1% and Tau fibril ThT -9%.
For O=C(Nc1cccc(F)c1)N1CCC2(CC1)CCN(C(=O)c1cc(C(F)(F)F)cc(C(F)(F)F)c1)CC2 the results were ALDH1A1 block 9% and HPGD inh -10%.
For COC(=O)c1ccccc1NC(=O)COC(C)=O the results were NPSR antag -8%[46.1 µM], Tau fluor cs -1%, ALDH1A1 block 5.6µM*, Tau fibril FP 8%, Tau fibril ThT -5% and HPGD inh 0%.
Screening N#Cc1cccc(NC(=O)N2CCC(c3nc4c(nnn4Cc4cccc(Cl)c4)c(=O)[nH]3)CC2)c1 returned NPSR antag -17%[46.1 µM], Tau fluor cs -26%, ALDH1A1 block -2%, Tau fibril FP -7%, Tau fibril ThT -9% and HPGD inh 10µM*.
S=C(Nc1ccc2c(c1)OCO2)Nc1ccc2c(c1)OCO2 was read as NPSR antag 7%, Tau fluor cs inconclusive, ALDH1A1 block inconclusive, Tau fibril FP inconclusive, Tau fibril ThT 25µM* and HPGD inh -29%.
For Cc1ccccc1NC(=O)c1cccc2nc3ccccc3nc12 the results were NPSR antag -13%[46.1 µM], Tau fluor cs inconclusive, ALDH1A1 block -14%, Tau fibril FP inconclusive, Tau fibril ThT 8.9µM* and HPGD inh -17%.
For CCN(CC)S(=O)(=O)c1ccc(N2CCOCC2)c(NS(=O)(=O)c2cc(C(C)(C)C)ccc2C)c1 the results were NPSR antag -37%, Tau fluor cs -24%, ALDH1A1 block 14µM*, Tau fibril FP 4%, Tau fibril ThT -18% and HPGD inh -15%.
COc1ccc(-n2cc(CN(C)C(C)c3ccncn3)c(-c3cccc(F)c3)n2)cc1 (stereo not drawn) was read as NPSR antag 32%, Tau fluor cs -18%, ALDH1A1 block 25µM*, Tau fibril FP -8% and Tau fibril ThT -14%.
